From PubChem BioAssay AID434959 (Broad Institute, 2010)
In all, about 30,000 compounds went through this assay and about 110 (0.37%) were called active. For the sample, actives were picked, then their nearest neighbours and some compounds at random. Unmarked numbers belong to inactive results.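 Rule for the calls: active = delta delta Cp rounded down to an integer at or above 3, about 3 SD of DMSO wells; inactive = the rest.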

Assay: YB-1 transcript reduction by qRT-PCR – cell-based, fluorescence, primary screen (AID 434959);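 note: higher means less YB-1 transcript or more CDIP transcript relative to DMSO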
Details: U2OS, qRT-PCR YB-1 vs CDIP delta delta Cp, 16 h; active compounds read high; zero = DMSO, each unit about twofold

Row | Structure (SMILES) | delta Cp (YB-1 minus CDIP)
1 | COc1ccc(CN(C)C[C@H]2Oc3c(NS(=O)(=O)c4ccccc4)cccc3C(=O)N([C@H](C)CO)C[C@@H]2C)cc1 | 0.263
2 | C[C@@H]1CN([C@@H](C)CO)C(=O)c2cc(NC(=O)c3ccncc3)ccc2O[C@H]1CN(C)S(=O)(=O)c1ccc(Cl)cc1 | -0.0147
3 | C[C@H](CO)N1C[C@H](C)[C@@H](CN(C)Cc2ccc(Cl)c(Cl)c2)Oc2c(NC(=O)C3CCCCC3)cccc2C1=O | -0.923
4 | Cc1noc(C)c1NC(=O)Nc1ccc2c(c1)C(=O)N([C@H](C)CO)C[C@H](C)[C@H](CN(C)Cc1ccc(-c3ccccc3)cc1)O2 | 0.364
5 | Cc1noc(C)c1S(=O)(=O)Nc1ccc2c(c1)C(=O)N([C@@H](C)CO)C[C@H](C)[C@H](CN(C)Cc1ccc(C(=O)Nc3ccccc3N)cc1)O2 | -0.223
6 | CC(C)(C)OC(=O)Nc1cccc(/C=N/NC(=O)CCCCCC(=O)Nc2ccccc2O)c1 | -0.601
7 | O=C1O[C@@H](c2ccccc2)[C@@H](c2ccccc2)N2[C@@H](c3ccccc3OCCO)[C@]3(C(=O)Nc4ccc(C#CC5(O)CCCCCC5)cc43)[C@@H](C(=O)N3CCN(c4ncccn4)CC3)[C@H]12 | -0.244
8 | C[C@@H]1CN([C@H](C)CO)C(=O)CCCn2cc(nn2)CO[C@@H]1CN(C)C(=O)Nc1ccc(-c2cccs2)cc1 | -0.273
9 | Cc1noc(C)c1S(=O)(=O)N(C)C[C@H]1OCCCC[C@@H](C)Oc2ccc(NC(=O)C3CCCCC3)cc2C(=O)N([C@H](C)CO)C[C@@H]1C | 0.386
10 | C[C@@H]1CN([C@@H](C)CO)C(=O)c2cc(N(C)C)ccc2O[C@H]1CN(C)Cc1ccc(C(F)(F)F)cc1 | -0.101
11 | C[C@H](CO)N1C[C@H](C)[C@@H](CN(C)Cc2ccc(C(F)(F)F)cc2)Oc2ccc(NC(=O)CCC(F)(F)F)cc2C1=O | -0.124
12 | CC1(C)CC[C@]2(C(=O)O[C@@H]3O[C@H](CO)[C@@H](O)[C@H](O)[C@H]3O)CC[C@]3(C)C(=CCC4[C@@]5(C)CC[C@H](O[C@@H]6O[C@H](C(=O)O)[C@@H](O[C@@H]7OC[C@H](O)[C@H](O)[C@H]7O)[C@H](O)[C@H]6O)C(C)(C)C5CC[C@]43C)C2C1 (stereo partly specified) | 0.0826
13 | C[C@H]1CN([C@@H](C)CO)C(=O)Cc2cc(NC(=O)Cn3cnnn3)ccc2O[C@H]1CN(C)Cc1ccc(C(=O)O)cc1 | -0.00589
14 | COc1cccc(NC(=O)N(C)C[C@@H]2OCc3cn(nn3)CCCC(=O)N([C@@H](C)CO)C[C@H]2C)c1 | 0.0991
15 | O=C(N/N=C/c1ccc(Oc2ccccc2)cc1)c1ccccn1 | -0.417
16 | Cc1ccoc1CC[N+](C)(C)C | -0.0929
17 | Cc1noc(C)c1NC(=O)N(C)C[C@H]1Oc2c(NS(=O)(=O)c3cccs3)cccc2C(=O)N([C@@H](C)CO)C[C@@H]1C | -0.0216
18 | Oc1ccc2c(c1)OCC1c3cc4c(cc3OC21)OCO4 (stereo unspecified) | 0.271
19 | C[C@@H]1CN([C@H](C)CO)C(=O)c2cc(NS(=O)(=O)c3ccccc3)ccc2O[C@H]1CN(C)S(=O)(=O)c1cccs1 | 0.37
20 | COc1cccc(-c2cnc3c(c2)C(=O)N([C@H](C)CO)C[C@H](C)[C@H](CN(C)S(=O)(=O)c2cccc(F)c2)O3)c1 | -0.156
21 | C[C@@H]1CCCCO[C@H](CN(C)Cc2ccccc2)[C@@H](C)CN([C@H](C)CO)C(=O)c2cc(NS(C)(=O)=O)ccc2O1 | -0.038

Row | Structure (SMILES) | delta Cp (YB-1 minus CDIP)
22 | C[C@H]1CN([C@@H](C)CO)C(=O)c2cc(NC(=O)CCC(F)(F)F)ccc2O[C@H]1CN(C)Cc1ccc(C(=O)O)cc1 | -0.0494
23 | Cc1noc(C)c1NC(=O)Nc1ccc2c(c1)C(=O)N([C@H](C)CO)C[C@H](C)[C@H](CN(C)Cc1ccncc1)OCCCC[C@@H](C)O2 | -0.384
24 | CCc1c(C)n([O-])c2c([n+]1=O)CCCCC2 | 6.44 (active)
25 | C[C@H](CO)N1C[C@H](C)[C@@H](CN(C)Cc2ccc3c(c2)OCO3)OCc2cnnn2CCCC1=O | -0.135
26 | C[C@@H]1CN([C@@H](C)CO)C(=O)c2cccc(NC(=O)Nc3cccc4ccccc34)c2O[C@@H]1CN(C)CC1CC1 | 0.192
27 | C[C@@H]1CN([C@@H](C)CO)C(=O)Cc2cc(NC(=O)C3CCCCC3)ccc2O[C@@H]1CN(C)CC1CCCCC1 | 0.332
28 | Cc1ccc(S(=O)(=O)N(C)C[C@H]2Oc3c(NC(=O)c4ccc(-c5nccs5)cc4)cccc3C(=O)N([C@H](C)CO)C[C@H]2C)cc1 | -0.182
29 | Cc1noc(C)c1S(=O)(=O)Nc1ccc2c(c1)CC(=O)N([C@H](C)CO)C[C@@H](C)[C@@H](CN(C)Cc1ccncc1)O2 | -0.237
30 | COc1ccc(S(=O)(=O)Nc2ccc3c(c2)C(=O)N([C@H](C)CO)C[C@@H](C)[C@@H](CN(C)CC2CCCCC2)O3)cc1 | 0.268
31 | COc1ccc(NC(=O)O[C@H](c2ccc(OCCO)cc2)[C@@H](CCO)OC)cc1 | -1.3
32 | COc1ccc(CN(C)C[C@H]2Oc3c(NC(=O)C4CC4)cccc3C(=O)N([C@@H](C)CO)C[C@H]2C)cc1 | -0.0719
33 | COCCOC(=O)N1C(=O)[C@@]2(c3cc(C#CCC(C(=O)OC)C(=O)OC)ccc31)[C@H](c1ccc(OCCO)cc1)N1[C@H](c3ccccc3)[C@H](c3ccccc3)OC(=O)[C@H]1[C@@H]2C(N)=O | -0.585
34 | COc1ccc(C#Cc2ccc3c(c2)[C@]2(C(=O)N3)[C@H](C(=O)N3CCc4cc(OC)c(OC)cc4C3)[C@H]3C(=O)O[C@H](c4ccccc4)[C@H](c4ccccc4)N3[C@@H]2c2ccc(O)cc2)cc1 | 0.269
35 | Cc1ccc(S(=O)(=O)Nc2cccc3c2O[C@@H](CN(C)S(=O)(=O)c2cccs2)[C@@H](C)CN([C@@H](C)CO)C3=O)cc1 | -0.365
36 | C[C@@H]1CN([C@@H](C)CO)C(=O)CCCn2nncc2CO[C@H]1CN(C)C(=O)Nc1ccc(C(F)(F)F)cc1 | -0.177
37 | C[C@@H]1CN([C@H](C)CO)C(=O)c2cc(NC(=O)CCCN(C)C)ccc2O[C@H]1CN(C)Cc1ccc(C(=O)O)cc1 | -0.213
38 | C[C@@H]1CN([C@@H](C)CO)C(=O)c2cccc(NC(=O)CCCCCC(=O)Nc3ccccc3N)c2O[C@@H]1CN(C)CC1CCCCC1 | -0.278
39 | COc1cc(OC)c(/C=N/NC(=O)CCCCCCC(=O)Nc2ccccc2O)c(OC)c1 | -0.14
40 | C[C@@H]1CN([C@@H](C)CO)C(=O)Cc2cc(NC(=O)Cc3ccccc3)ccc2O[C@@H]1CN(C)Cc1ccc(Oc2ccccc2)cc1 | -0.162
41 | Cc1noc(C)c1NC(=O)Nc1ccc2c(c1)CC(=O)N([C@@H](C)CO)C[C@@H](C)[C@@H](CN(C)C(=O)NC(C)C)O2 | 0.0713
42 | C[C@@H]1CN([C@H](C)CO)C(=O)c2cc(N(C)C)ccc2O[C@@H]1CN(C)S(C)(=O)=O | -0.194

Row | Structure (SMILES) | delta Cp (YB-1 minus CDIP)
43 | C[C@H]1CN([C@@H](C)CO)C(=O)Cc2cc(NC(=O)Nc3ccc(F)cc3)ccc2O[C@H]1CN(C)S(=O)(=O)c1ccccc1 | -0.124
44 | O=C1C2CC3CC1CC(C(=O)O)(C3)C2 | 0.106
45 | C=C(CC/C=C(\C)C(=O)O)C1(O)CC=C(C)CC1 (stereo unspecified) | -0.182
46 | Cc1noc(C)c1NC(=O)N(C)C[C@@H]1Oc2ccc(NC(=O)Nc3ccc4c(c3)OCO4)cc2C(=O)N([C@H](C)CO)C[C@H]1C | -0.0859
47 | O=C(N/N=C/[C@H](O)[C@@H](O)[C@H](O)[C@H](O)CO)c1ccccc1O | 0.111
48 | C[C@@H]1CN([C@H](C)CO)C(=O)Cc2cc(NS(=O)(=O)c3ccc(F)cc3)ccc2O[C@@H]1CN(C)S(=O)(=O)c1ccc(F)cc1 | -0.0534
49 | C[C@H]1CN([C@@H](C)CO)C(=O)Cc2cc(NC(=O)Cc3ccccc3)ccc2O[C@H]1CN(C)S(=O)(=O)c1ccc(Cl)cc1 | -0.43
50 | C[C@@H]1CN([C@H](C)CO)C(=O)Cc2cc(N(C)C)ccc2O[C@H]1CN(C)C(=O)NC1CCCCC1 | -0.109
51 | C[C@H](CO)N1C[C@H](C)[C@H](CN(C)CC2CC2)Oc2ccc(NS(=O)(=O)c3ccccc3)cc2CC1=O | -0.128
52 | C[C@H](CO)N1C[C@H](C)[C@H](CN(C)S(=O)(=O)c2ccc(C#N)cc2)Oc2ncc(-c3cccc(F)c3)cc2C1=O | 0.397
53 | Cc1ccc(CN(C)C[C@@H]2OCc3cnnn3CCCC(=O)N([C@@H](C)CO)C[C@H]2C)cc1 | -0.0292
54 | C[C@H]1CN([C@@H](C)CO)C(=O)c2cccc(NC(=O)c3cnccn3)c2O[C@H]1CN(C)S(=O)(=O)c1cn(C)cn1 | -0.0985
55 | C[C@@H]1CN([C@@H](C)CO)C(=O)Cc2cc(NC(=O)Nc3cccc4ccccc34)ccc2O[C@@H]1CN(C)CC1CCCCC1 | 0.088
56 | C[C@@H]1CCCCO[C@H](CN(C)C(=O)NC2CCCCC2)[C@@H](C)CN([C@H](C)CO)C(=O)c2cc(NS(C)(=O)=O)ccc2O1 | 0.322
57 | Cc1ccc(-c2cn3c4c(sc3n2)CCCC4)cc1 | 0.773
58 | COC(=O)CCCCCCC(=O)N/N=C/c1ccc(O)c(O)c1O | -0.105
59 | CC1(C)C2CC[C@]3(C)C(C(=O)C=C4[C@@H]5C[C@@](C)(C(=O)O)CC[C@]5(C)CC[C@]43C)[C@@]2(C)CC[C@@H]1O (stereo partly specified) | 0.127
60 | C[C@@H]1CN([C@@H](C)CO)C(=O)CCCn2cc(nn2)CO[C@@H]1CN(C)C(=O)C1CCCCC1 | -0.464
61 | C[C@@H]1CN([C@H](C)CO)C(=O)c2cccc(NC(=O)c3ccncc3)c2O[C@@H]1CN(C)C | -0.219
